In the supplement of paper PMC10849652:
The full data set covers some 8,800 targets. This sample favours those with a hit. About 0.5% of all pairs of compound and target were hits. A number with no mark means an inactive call.

Columns and labels:
Assay in all cases: log2 fold change, soluble protein after heating vs DMSO (PISA); higher = thermal stabilisation; K562 lysate, 10 uM; active = over 0.2 and 3.5 SD of the protein, either way, in both replicates (recomputed)
lapatinib = compound: CS(=O)(=O)CCNCc1ccc(-c2ccc3ncnc(Nc4ccc(OCc5cccc(F)c5)c(Cl)c4)c3c2)o1 [lapatinib]
Procedure, shortened: (§1)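 A 30 min treatment with 10 μM compound was applied to crude K562 extract at 1 mg/mL protein in PBS pH 7.4 with 1 mM MgCl2. Heating for 3 min spanned 48°C-58°C, after which aliquots were pooled, adjusted to 0.5% NP-40 at 4°C and spun at 21,000xg for 90 min. TMTpro 16plex LC-MS/MS of the supernatant, with channel sums equalised, gave values recorded as log-two fold change in thermal stability against solvent controls, from duplicates.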

pictilisib = compound: CS(=O)(=O)N1CCN(Cc2cc3nc(-c4cccc5[nH]ncc45)nc(N4CCOCC4)c3s2)CC1 [pictilisib]
Procedure, shortened: as §1

crizotinib = compound: C[C@@H](Oc1cc(-c2cnn(C3CCNCC3)c2)cnc1N)c1c(Cl)ccc(F)c1Cl [crizotinib]
Procedure, shortened: as §1

[1] = compound: C[C@H](C1=CC=C(C=C1)C(=O)NC2=C3C=CNC3=NC=C2)N
Procedure, shortened: as §1

duvelisib = compound: C[C@H](Nc1ncnc2nc[nH]c12)c1cc2cccc(Cl)c2c(=O)n1-c1ccccc1 [duvelisib]
Procedure, shortened: as §1

gandotinib = compound: Cc1cc(Nc2cc(CN3CCOCC3)c3nc(C)c(Cc4ccc(Cl)cc4F)n3n2)n[nH]1 [gandotinib]
Procedure, shortened: as §1

tozasertib = compound: Cc1cc(Nc2cc(N3CCN(C)CC3)nc(Sc3ccc(NC(=O)C4CC4)cc3)n2)n[nH]1 [tozasertib]
Procedure, shortened: as §1

doramapimod = compound: Cc1ccc(-n2nc(C(C)(C)C)cc2NC(=O)Nc2ccc(OCCN3CCOCC3)c3ccccc23)cc1 [doramapimod]
Procedure, shortened: as §1

bafetinib = compound: Cc1ccc(NC(=O)c2ccc(CN3CC[C@H](N(C)C)C3)c(C(F)(F)F)c2)cc1Nc1nccc(-c2cncnc2)n1 [bafetinib]
Procedure, shortened: as §1

[2] = compound: Cc1cccc(CC(=O)N2CCc3c2ccc(-c2cn(C)c4ncnc(N)c24)c3F)n1
Procedure, shortened: as §1

Chain of UniProt Q13825 (Q13825 whole entry, looked up): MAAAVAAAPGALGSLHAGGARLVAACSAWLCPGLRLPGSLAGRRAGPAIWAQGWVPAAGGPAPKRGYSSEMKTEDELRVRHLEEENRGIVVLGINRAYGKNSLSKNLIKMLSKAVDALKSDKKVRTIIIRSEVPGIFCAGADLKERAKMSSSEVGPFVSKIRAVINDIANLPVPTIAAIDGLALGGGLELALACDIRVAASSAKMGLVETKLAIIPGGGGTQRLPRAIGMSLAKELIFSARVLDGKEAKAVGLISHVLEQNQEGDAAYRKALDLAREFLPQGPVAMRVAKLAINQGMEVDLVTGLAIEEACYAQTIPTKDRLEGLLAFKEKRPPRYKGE
Chain of UniProt Q9Y6K0 (Q9Y6K0 whole entry, looked up): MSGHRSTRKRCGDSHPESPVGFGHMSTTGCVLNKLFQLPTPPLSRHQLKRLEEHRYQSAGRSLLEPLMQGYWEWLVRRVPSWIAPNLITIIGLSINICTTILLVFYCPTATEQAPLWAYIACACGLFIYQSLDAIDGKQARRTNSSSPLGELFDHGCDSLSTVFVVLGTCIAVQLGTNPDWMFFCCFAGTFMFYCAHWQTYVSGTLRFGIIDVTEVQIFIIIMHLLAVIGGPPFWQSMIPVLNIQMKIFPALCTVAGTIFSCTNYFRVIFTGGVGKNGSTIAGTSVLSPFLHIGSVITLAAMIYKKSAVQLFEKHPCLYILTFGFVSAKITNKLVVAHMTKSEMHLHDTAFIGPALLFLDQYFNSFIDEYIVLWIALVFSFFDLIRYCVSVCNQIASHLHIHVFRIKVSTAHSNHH
Chain of UniProt Q8N4Q1 (Q8N4Q1 whole entry, looked up): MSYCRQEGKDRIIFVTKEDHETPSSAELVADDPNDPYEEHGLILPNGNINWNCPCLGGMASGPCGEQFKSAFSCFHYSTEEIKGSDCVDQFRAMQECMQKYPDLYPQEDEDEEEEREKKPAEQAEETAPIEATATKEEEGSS
Chain of UniProt Q00535 (Q00535 whole entry, looked up): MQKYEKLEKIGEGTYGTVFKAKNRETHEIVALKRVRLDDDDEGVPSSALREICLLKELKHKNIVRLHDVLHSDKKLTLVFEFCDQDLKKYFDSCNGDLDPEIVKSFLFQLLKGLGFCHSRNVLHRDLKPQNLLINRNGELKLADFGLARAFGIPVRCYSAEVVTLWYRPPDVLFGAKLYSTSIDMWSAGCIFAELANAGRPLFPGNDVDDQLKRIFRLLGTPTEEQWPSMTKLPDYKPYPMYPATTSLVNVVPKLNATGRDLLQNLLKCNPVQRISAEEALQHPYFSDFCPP
Chain of UniProt Q9HB09 (Q9HB09 whole entry, looked up): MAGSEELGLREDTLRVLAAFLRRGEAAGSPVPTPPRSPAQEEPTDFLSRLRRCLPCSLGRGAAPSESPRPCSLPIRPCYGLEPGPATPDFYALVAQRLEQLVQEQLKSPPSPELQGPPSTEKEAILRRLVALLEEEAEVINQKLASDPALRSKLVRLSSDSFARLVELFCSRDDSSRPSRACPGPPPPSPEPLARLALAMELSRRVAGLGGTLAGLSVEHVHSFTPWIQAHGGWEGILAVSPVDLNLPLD
Chain of UniProt Q12873 (Q12873 whole entry, looked up): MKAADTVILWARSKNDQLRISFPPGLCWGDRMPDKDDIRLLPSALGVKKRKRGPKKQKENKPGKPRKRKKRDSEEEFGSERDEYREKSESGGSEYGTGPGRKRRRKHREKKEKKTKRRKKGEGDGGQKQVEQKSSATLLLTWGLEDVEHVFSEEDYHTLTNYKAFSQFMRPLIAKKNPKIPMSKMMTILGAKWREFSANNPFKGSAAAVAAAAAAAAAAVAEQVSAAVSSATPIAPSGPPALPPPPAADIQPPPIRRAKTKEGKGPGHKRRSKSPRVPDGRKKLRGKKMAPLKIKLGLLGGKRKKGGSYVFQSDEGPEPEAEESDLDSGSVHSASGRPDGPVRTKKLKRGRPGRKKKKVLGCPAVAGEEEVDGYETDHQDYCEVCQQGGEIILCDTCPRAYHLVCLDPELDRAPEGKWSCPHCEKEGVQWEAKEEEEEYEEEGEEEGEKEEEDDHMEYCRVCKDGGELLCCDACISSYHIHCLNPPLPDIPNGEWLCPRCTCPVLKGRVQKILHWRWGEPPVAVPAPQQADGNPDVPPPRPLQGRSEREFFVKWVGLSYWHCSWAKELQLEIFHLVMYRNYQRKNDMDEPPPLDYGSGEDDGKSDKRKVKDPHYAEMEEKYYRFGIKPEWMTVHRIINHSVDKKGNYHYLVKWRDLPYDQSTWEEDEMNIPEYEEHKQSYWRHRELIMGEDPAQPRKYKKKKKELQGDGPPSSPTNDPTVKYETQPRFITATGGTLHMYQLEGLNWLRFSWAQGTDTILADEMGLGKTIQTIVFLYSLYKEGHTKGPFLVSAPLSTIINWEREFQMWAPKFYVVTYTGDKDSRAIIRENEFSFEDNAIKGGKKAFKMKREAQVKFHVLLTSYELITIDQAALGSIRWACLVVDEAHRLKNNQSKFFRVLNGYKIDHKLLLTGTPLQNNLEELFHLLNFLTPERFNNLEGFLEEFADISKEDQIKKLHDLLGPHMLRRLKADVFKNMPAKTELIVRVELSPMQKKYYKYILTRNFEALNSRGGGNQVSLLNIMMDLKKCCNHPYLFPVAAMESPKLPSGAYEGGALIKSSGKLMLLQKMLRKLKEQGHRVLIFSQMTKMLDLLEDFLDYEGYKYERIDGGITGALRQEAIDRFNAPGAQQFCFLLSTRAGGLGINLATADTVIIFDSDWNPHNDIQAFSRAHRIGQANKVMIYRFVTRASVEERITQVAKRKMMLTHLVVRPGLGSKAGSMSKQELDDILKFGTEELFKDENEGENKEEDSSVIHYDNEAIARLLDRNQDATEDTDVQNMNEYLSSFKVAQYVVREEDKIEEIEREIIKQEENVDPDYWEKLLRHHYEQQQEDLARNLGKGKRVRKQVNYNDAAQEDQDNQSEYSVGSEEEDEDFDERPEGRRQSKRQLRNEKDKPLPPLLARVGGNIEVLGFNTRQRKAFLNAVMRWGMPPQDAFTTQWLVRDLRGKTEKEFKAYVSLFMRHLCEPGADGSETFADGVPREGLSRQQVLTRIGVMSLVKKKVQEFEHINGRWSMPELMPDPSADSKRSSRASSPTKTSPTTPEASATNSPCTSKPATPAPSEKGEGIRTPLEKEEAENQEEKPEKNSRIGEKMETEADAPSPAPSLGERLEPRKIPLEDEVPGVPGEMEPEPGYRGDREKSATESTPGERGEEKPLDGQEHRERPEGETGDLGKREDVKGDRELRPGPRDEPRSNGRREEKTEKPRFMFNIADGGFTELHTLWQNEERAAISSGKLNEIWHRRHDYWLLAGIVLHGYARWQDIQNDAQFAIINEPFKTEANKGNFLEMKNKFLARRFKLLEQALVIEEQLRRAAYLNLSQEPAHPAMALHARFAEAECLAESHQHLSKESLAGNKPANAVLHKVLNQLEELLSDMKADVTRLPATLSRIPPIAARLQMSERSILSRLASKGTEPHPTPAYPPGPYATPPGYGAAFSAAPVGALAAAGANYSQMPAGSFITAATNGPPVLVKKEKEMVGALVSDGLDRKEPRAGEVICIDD
Chain of UniProt P27824 (P27824 whole entry, looked up): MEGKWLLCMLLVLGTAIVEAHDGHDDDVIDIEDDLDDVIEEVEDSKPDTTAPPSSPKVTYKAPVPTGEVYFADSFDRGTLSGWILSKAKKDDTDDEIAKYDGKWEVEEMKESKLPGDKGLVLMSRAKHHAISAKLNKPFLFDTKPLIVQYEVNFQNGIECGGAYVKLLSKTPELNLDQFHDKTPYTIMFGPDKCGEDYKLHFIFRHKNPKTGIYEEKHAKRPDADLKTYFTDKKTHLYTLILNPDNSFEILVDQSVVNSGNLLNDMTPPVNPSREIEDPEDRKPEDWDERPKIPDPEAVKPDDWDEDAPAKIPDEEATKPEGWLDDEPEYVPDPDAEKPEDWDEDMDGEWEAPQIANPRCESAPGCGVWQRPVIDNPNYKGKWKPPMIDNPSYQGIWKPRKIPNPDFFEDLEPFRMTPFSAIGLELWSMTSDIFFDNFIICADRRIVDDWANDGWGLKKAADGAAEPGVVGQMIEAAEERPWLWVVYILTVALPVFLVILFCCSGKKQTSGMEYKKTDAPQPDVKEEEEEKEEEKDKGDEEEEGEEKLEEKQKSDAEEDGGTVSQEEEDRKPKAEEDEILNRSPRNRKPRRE
Chain of UniProt P83916 (P83916 whole entry, looked up): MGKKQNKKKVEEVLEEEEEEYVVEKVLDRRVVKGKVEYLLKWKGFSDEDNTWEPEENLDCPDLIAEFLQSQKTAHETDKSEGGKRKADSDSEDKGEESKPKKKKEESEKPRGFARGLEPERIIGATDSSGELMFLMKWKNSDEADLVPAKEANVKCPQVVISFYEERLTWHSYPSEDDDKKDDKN
Chain of UniProt P46527 (P46527 whole entry, looked up): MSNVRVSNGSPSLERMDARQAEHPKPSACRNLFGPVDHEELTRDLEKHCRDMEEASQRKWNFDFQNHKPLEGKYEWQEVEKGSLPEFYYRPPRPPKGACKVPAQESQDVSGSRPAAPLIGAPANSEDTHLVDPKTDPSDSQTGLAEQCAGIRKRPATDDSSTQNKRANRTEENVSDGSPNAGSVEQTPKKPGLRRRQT
Chain of UniProt Q9BV29 (Q9BV29 whole entry, looked up): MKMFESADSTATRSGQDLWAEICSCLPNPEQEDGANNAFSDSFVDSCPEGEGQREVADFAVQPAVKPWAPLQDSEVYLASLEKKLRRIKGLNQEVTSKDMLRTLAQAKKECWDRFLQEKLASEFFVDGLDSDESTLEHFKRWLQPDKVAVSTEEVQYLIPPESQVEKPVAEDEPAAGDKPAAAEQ
Chain of UniProt Q9UEE9 (Q9UEE9 whole entry, looked up): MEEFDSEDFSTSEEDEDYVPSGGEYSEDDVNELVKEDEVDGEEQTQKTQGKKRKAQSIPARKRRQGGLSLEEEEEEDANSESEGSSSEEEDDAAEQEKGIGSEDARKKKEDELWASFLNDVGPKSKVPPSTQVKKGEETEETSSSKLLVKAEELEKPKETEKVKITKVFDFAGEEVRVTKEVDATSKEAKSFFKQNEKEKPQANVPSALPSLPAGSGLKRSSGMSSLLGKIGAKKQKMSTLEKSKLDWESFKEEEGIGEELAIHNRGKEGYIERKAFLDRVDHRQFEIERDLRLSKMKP

| Target | log2 fold change (lapatinib) | log2 fold change (pictilisib) | log2 fold change (crizotinib) | log2 fold change [1] | log2 fold change (duvelisib) | log2 fold change (gandotinib) | log2 fold change (tozasertib) | log2 fold change (doramapimod) | log2 fold change (bafetinib) | log2 fold change [2] |
| --- | --- | --- | --- | --- | --- | --- | --- | --- | --- | --- |
| CAMK1 (UniProt Q14012) | -0.037 | -0.058 | -0.078 | -0.145 | -0.042 | 0.187 | 0.05 | -0.006 | -0.047 | 0.314 (active) |
| CCNY (UniProt Q8ND76) | -0.061 | -0.044 | -0.035 | -0.094 | -0.057 | 0.081 | 0.056 | 0.033 | -0.073 | 0.054 |
| CCDC186 (UniProt Q7Z3E2) | -0.056 | -0.004 | 0.006 | 0.295 (active) | 0.022 | -0.061 | 0 | -0.01 | -0.047 | -0.064 |
| BCKDK (UniProt O14874) | -0.056 | -0.028 | 0.096 | -0.038 | -0.008 | -0.095 | -0.039 | -0.033 | 0.012 | -0.003 |
| AUH (UniProt Q13825) | 0.165 | -0.131 | 0.012 | 0.144 | 0.135 | -0.117 | 0.455 (active) | 0.023 | -0.003 | -0.345 |
| ATP11A (UniProt P98196) | -0.118 | -0.087 | -0.005 | -0.108 | 0.081 | 0.017 | 0.009 | -0.07 | -0.05 | 0.1 |
| CFDP1 (UniProt Q9UEE9) | -0.018 | 0.008 | -0.052 | -0.288 (active) | 0.006 | 0.066 | -0.032 | 0.041 | 0.07 | 0.091 |
| BRAT1 (UniProt Q6PJG6) | 0.026 | -0.013 | -0.103 | 0 | -0.001 | -0.1 | 0.017 | 0.052 | -0.014 | 0.038 |
| CBX1 (UniProt P83916) | 0.052 | -0.006 | 0.023 | 0.279 (active) | 0.03 | -0.143 | -0.05 | -0.034 | 0.025 | -0.138 |
| CDC16 (UniProt Q13042) | 0.016 | 0 | 0.009 | 0.047 | 0.011 | -0.095 | 0.06 | 0.014 | -0.039 | -0.057 |
| CARHSP1 (UniProt Q9Y2V2) | -0.014 | -0.08 | 0.011 | -0.053 | 0.003 | 0.047 | 0.003 | -0.012 | -0.033 | 0.019 |
| CANX isoform 2 (UniProt P27824) | 0.018 | 0.037 | -0.002 | -0.037 | 0.015 | 0.026 | 0.015 | 0.006 | 0.017 | 0.052 |
| CEPT1 (UniProt Q9Y6K0) | -0.121 | -0.08 | -0.122 | -0.106 | -0.019 | -0.058 | 0.025 | -0.07 | -0.124 | 0.223 (active) |
| CCDC32 isoform 2 (UniProt Q9BV29) | 0.04 | 0.02 | -0.021 | -0.195 | 0.024 | 0.025 | 0.062 | 0.007 | -0.087 | 0.085 |
| CCDC25 (UniProt Q86WR0) | -0.028 | -0.001 | -0.015 | 0.487 (active) | 0.011 | -0.062 | -0.021 | 0.065 | 0.008 | -0.095 |
| CDKN1B (UniProt P46527) | 0.083 | -0.043 | 0.139 | 0.047 | -0.06 | -0.161 | -0.005 | -0.04 | -0.106 | -0.059 |
| CDC42EP4 (UniProt Q9H3Q1) | 0.031 | 0.029 | -0.017 | -0.047 | -0.029 | 0.223 (active) | -0.017 | 0.157 | -0.027 | 0.102 |
| CHD3 isoform 3 (UniProt Q12873) | -0.022 | -0.02 | 0.009 | 0.014 | -0.022 | -0.013 | -0.002 | 0.028 | -0.047 | 0.033 |
| BCL2L12 (UniProt Q9HB09) | 0.164 | -0.184 | 0.01 | 0.045 | 0.009 | -0.003 | -0.056 | -0.016 | -0.296 | 0.057 |
| CCNC (UniProt P24863) | -0.108 | 0.036 | -0.037 | 0.075 | 0.009 | -0.104 | -0.025 | 0.332 (active) | -0.123 | 0.015 |
| CHCHD4 isoform 2 (UniProt Q8N4Q1) | 0.045 | 0.092 | -0.085 | -0.316 | 0.022 | 0.217 | -0.041 | 0.047 | -0.029 | 0.198 |
| BLM (UniProt P54132) | -0.007 | -0.068 | -0.003 | 0.192 | 0.018 | -0.267 (active) | 0.057 | 0.018 | -0.049 | -0.251 |
| CHCHD2 (UniProt Q9Y6H1) | 0.035 | 0 | 0.119 | 0.044 | -0.008 | 0.021 | 0.102 | -0.021 | 0.288 | -0.138 |
| ATP6V1B1 (UniProt P15313) | -0.028 | -0.028 | -0.035 | -0.232 | -0.001 | 0.099 | 0 | 0.042 | -0.044 | 0.129 |
| CCDC47 (UniProt Q96A33) | -0.05 | 0.005 | -0.016 | -0.012 | -0.03 | -0.145 | -0.009 | -0.018 | -0.031 | 0.049 |
| CAPNS1 (UniProt P04632) | 0.064 | 0.024 | 0.047 | -0.21 | -0.015 | 0.15 | -0.042 | 0.079 | 0.016 | 0.005 |
| ATP5PF isoform 2 (UniProt P18859) | 0.04 | -0.088 | 0.054 | 0.591 (active) | -0.021 | -0.185 | -0.018 | -0.083 | 0.221 | -0.19 |
| CCDC51 (UniProt Q96ER9) | -0.038 | -0.055 | -0.01 | 0.259 (active) | -0.034 | -0.217 (active) | 0.007 | -0.053 | -0.106 | -0.232 |
| CDK5 (UniProt Q00535) | -0.094 | 0.095 | -0.031 | -0.024 | 0.03 | 0.451 | 0.014 | 0.423 | -0.008 | -0.023 |
| C16orf70 (UniProt Q9BSU1) | -0.002 | -0.076 | 0.058 |  | -0.013 |  | 0.018 | 0.116 | -0.045 |  |
